# Reference: the antibiotic and cytotoxicity screens of Wong et al. (2023)
# Hit rate of the full screen: of about 39,000 compounds, about 3,300 (8.5%) were called active. Many of the other results were omitted from the sample, so actives are more common in it than they were.
# Test system: HepG2
# Assay: cytotoxicity call (relative viability < 0.9)
# Conditions: 10 µM
row,SMILES,cytotoxicity call
1,C[C@@H]1CN([C@@H](C)CO)C(=O)c2cccc(NC(=O)c3cnccn3)c2O[C@@H]1CN(C)S(=O)(=O)c1cccs1,inactive
2,O=c1c(O)c(-c2ccc(O)c(O)c2)oc2c(OC3OC(CO)C(O)C(O)C3O)c(O)cc(O)c12 (stereo not given),inactive
3,CC(=O)N1[C@H](CO)[C@@H](c2ccccc2)[C@@H]1CNC(=O)CN1CCOCC1,inactive
4,C=C(C)CNc1nc(-c2ccccc2)c(-c2ccccc2)s1,inactive
5,C[C@H]1CN([C@@H](C)CO)C(=O)c2cccc(NC(=O)C3CC3)c2O[C@@H]1CN(C)S(=O)(=O)c1ccccc1,inactive
6,Nc1ncnc2c1ncn2[C@H]1O[C@H](COP(=O)(O)O)[C@@H](O)[C@H]1O,inactive
7,CO[C@H]1CN(C)C(=O)c2ccc(NS(=O)(=O)CC(F)(F)F)cc2OC[C@H](C)N(C(=O)c2ccc3c(c2)OCO3)C[C@H]1C,inactive
8,O=c1c(O)cc([C@H]2Oc3cc(O)cc(O)c3C[C@H]2O)c2cc([C@H]3Oc4cc(O)cc(O)c4C[C@H]3O)cc(O)c(O)c1-2,inactive
9,C[C@@H]1CN([C@H](C)CO)C(=O)c2cc(NS(=O)(=O)c3ccc(Cl)cc3)ccc2O[C@H]1CN(C)Cc1ccc(Oc2ccccc2)cc1,active
10,C[C@@H]1CN([C@@H](C)CO)C(=O)Cc2cc(NC(=O)Nc3ccc(C(F)(F)F)cc3)ccc2O[C@@H]1CN(C)Cc1ccc2c(c1)OCO2,active
11,C[C@@H]1CCCCO[C@H](CN(C)C(=O)Nc2ccccc2)[C@@H](C)CN([C@@H](C)CO)C(=O)c2cc(NS(=O)(=O)c3ccc(Cl)cc3)ccc2O1,active
12,C[C@H]1CN([C@@H](C)CO)C(=O)Cc2cc(NC(=O)Nc3cccc4ccccc34)ccc2O[C@H]1CN(C)Cc1ccc(Oc2ccccc2)cc1,active
13,C[C@@H]1CN([C@@H](C)CO)C(=O)Cc2cc(NC(=O)Nc3ccc(F)cc3)ccc2O[C@@H]1CN(C)Cc1ccc(C(=O)Nc2ccccc2N)cc1,active
14,C[C@H](CO)N1C[C@H](C)[C@H](CN(C)S(=O)(=O)c2cn(C)cn2)Oc2ncc(-c3cccc(C(F)(F)F)c3)cc2C1=O,active
15,Cc1noc(C)c1NC(=O)Nc1ccc2c(c1)CC(=O)N([C@H](C)CO)C[C@H](C)[C@@H](CN(C)Cc1ccc(C(=O)Nc3ccccc3N)cc1)O2,inactive
16,COC(=O)C1=C(C)NC(C)=C(C(=O)OC)C1c1ccccc1[N+](=O)[O-],inactive
17,C[C@@H]1CN([C@H](C)CO)C(=O)c2cc(NC(=O)Cn3cnnn3)ccc2O[C@H]1CN(C)C(=O)NC1CCCCC1,inactive
18,C[C@H]1CCCCO[C@H](CN(C)S(=O)(=O)c2ccc(Cl)cc2)[C@@H](C)CN([C@@H](C)CO)C(=O)c2cc(NC(=O)Nc3ccc(F)cc3)ccc2O1,inactive
19,C[C@@H]1CCCCO[C@@H](CN(C)C(=O)Nc2ccc(F)cc2)[C@H](C)CN([C@H](C)CO)C(=O)c2cc(NC(=O)Nc3ccc(F)cc3)ccc2O1,inactive
20,C[C@H](CO)N1C[C@H](C)[C@H](CN(C)S(=O)(=O)c2cccs2)Oc2ccc(NC(=O)Cn3cnnn3)cc2CC1=O,inactive

row,SMILES,cytotoxicity call
1,C[C@H](CO)N1C[C@H](C)[C@H](CN(C)Cc2ccc(C(=O)O)cc2)Oc2c(NC(=O)C3CC3)cccc2C1=O,inactive
2,C[C@@H]1CN([C@@H](C)CO)C(=O)c2cc(NC(=O)Nc3ccc(C(F)(F)F)cc3)ccc2O[C@@H](C)CCCCO[C@H]1CN(C)Cc1ccc2c(c1)OCO2,active
3,CN(C)CC#Cc1ccc([C@H]2[C@@H](CO)N3CCCCN(C(=O)CN(C)C)C[C@H]23)cc1,inactive
4,COc1ccc(NC(=O)Nc2ccc3c(c2)C(=O)N([C@H](C)CO)C[C@H](C)[C@@H](CN(C)C(=O)CCC(F)(F)F)OCCCC[C@@H](C)O3)cc1,inactive
5,O=C(C1=C[C@@H](c2ccsc2)C[C@@H](OCCCCO)O1)N1CCN(Cc2ccc3c(c2)OCO3)CC1,inactive
6,O=C(C[C@@H]1C[C@H]2c3cc(NC(=O)c4ccc5c(c4)OCO5)ccc3O[C@H]2[C@@H](CO)O1)NCCc1ccccc1,inactive
7,COc1ccc(S(=O)(=O)Nc2ccc3c(c2)C(=O)N([C@@H](C)CO)C[C@@H](C)[C@@H](CN(C)C(=O)Nc2cccc4ccccc24)OCCCC[C@H](C)O3)cc1,inactive
8,COc1ccc([Si](C)(C)[C@@H]2[C@@H](CC(=O)N3Cc4ccccc4C[C@H]3CO)O[C@]3(C(=O)N(Cc4ccc(N5CCOC5=O)cc4)c4ccccc43)[C@H]2C)cc1,inactive
9,COc1ccc(S(=O)(=O)Nc2ccc3c(c2)C(=O)N([C@@H](C)CO)C[C@H](C)[C@H](CN(C)CC2CCCCC2)OCCCC[C@H](C)O3)cc1,inactive
10,C[C@@H]1CN([C@@H](C)CO)C(=O)c2cc(NC(=O)Nc3ccc(C(F)(F)F)cc3)ccc2O[C@@H]1CN(C)Cc1ccc(-c2ccccc2)cc1,active
11,C[C@@H]1CN([C@H](C)CO)C(=O)c2cc(NC(=O)Nc3ccccc3)ccc2O[C@@H](C)CCCCO[C@@H]1CN(C)S(=O)(=O)c1ccccc1,inactive
12,C[C@H](CO)N1C[C@H](C)[C@@H](CN(C)Cc2ccc(C(F)(F)F)cc2)Oc2ccc(NS(=O)(=O)c3ccc(Cl)cc3)cc2CC1=O,inactive
13,C[C@@H]1CN([C@H](C)CO)C(=O)Cc2cc(NC(=O)CCCCCC(=O)Nc3ccccc3N)ccc2O[C@H]1CN(C)Cc1ccc(-c2ccccc2)cc1,inactive
14,C[C@H](CO)N1C[C@H](C)[C@@H](CN(C)C(=O)Nc2ccc(C(F)(F)F)cc2)OCCCC[C@H](C)Oc2ccc(N(C)C)cc2C1=O,inactive
15,NCCC(=O)N1c2ccccc2Sc2ccccc21,inactive
16,COc1ccc(S(=O)(=O)Nc2ccc3c(c2)C(=O)N([C@H](C)CO)C[C@H](C)[C@@H](CN(C)Cc2ccc(Cl)c(Cl)c2)O3)cc1,inactive
17,C[C@H]1CN([C@@H](C)CO)C(=O)c2cc(NC(=O)Nc3ccc(C(F)(F)F)cc3)ccc2O[C@@H]1CN(C)S(=O)(=O)c1ccc(F)cc1,inactive
18,C[C@H](CO)N1C[C@H](C)[C@H](CN(C)C(=O)CN(C)C)Oc2ncc(C#CC(C)(C)O)cc2C1=O,inactive
19,C[C@@H]1CN([C@@H](C)CO)C(=O)c2cc(NS(=O)(=O)c3cccs3)ccc2O[C@H]1CN(C)S(=O)(=O)c1ccc(F)cc1,inactive
20,CN1CCN(C(=O)C[C@H]2CC[C@H]3[C@H](COc4ccc(NC(=O)C5CCOCC5)cc4C(=O)N3C)O2)CC1,inactive

row,SMILES,cytotoxicity call
1,C[C@H](CO)N1C[C@H](C)[C@H](CN(C)S(=O)(=O)c2cn(C)cn2)Oc2ccc(NC(=O)Nc3ccc4c(c3)OCO4)cc2C1=O,inactive
2,C[C@H]1CN([C@@H](C)CO)C(=O)c2cc(NS(=O)(=O)c3cn(C)cn3)ccc2O[C@H]1CN(C)S(=O)(=O)c1ccccc1,inactive
3,COc1ccc(S(=O)(=O)N[C@H]2C=C[C@H](CC(=O)NCCc3ccncc3)O[C@@H]2CO)cc1,inactive
4,CO[C@H](C(=O)[C@@H](O)[C@@H](C)O)[C@H]1Cc2cc3cc(O[C@H]4C[C@@H](O[C@H]5C[C@@H](O)[C@@H](O)[C@@H](C)O5)[C@@H](O)[C@@H](C)O4)c(C)c(O)c3c(O)c2C(=O)[C@@H]1O[C@H]1C[C@@H](O[C@H]2C[C@@H](O[C@H]3C[C@@](C)(O)[C@@H](O)[C@@H](C)O3)[C@@H](O)[C@@H](C)O2)[C@@H](O)[C@@H](C)O1,active
5,Cc1ccc(S(=O)(=O)N(C)C[C@H]2OCCCC[C@H](C)Oc3ccc(NC(=O)C4CCCCC4)cc3C(=O)N([C@H](C)CO)C[C@H]2C)cc1,inactive
6,CC(C)(C)NC[C@@H](O)CSc1nc(-c2ccc(C(N)=O)s2)cs1,inactive
7,C[C@H](CO)N1C[C@H](C)[C@@H](CN(C)Cc2ccc3c(c2)OCO3)Oc2ncc(C#CCN(C)C)cc2C1=O,inactive
8,Cc1noc(C)c1NC(=O)N(C)C[C@@H]1Oc2c(NC(=O)C3CCOCC3)cccc2C(=O)N([C@H](C)CO)C[C@H]1C,inactive
9,C[C@@H]1CN([C@@H](C)CO)C(=O)c2cc(NC(=O)NC3CCCCC3)ccc2O[C@@H]1CN(C)S(C)(=O)=O,inactive
10,C[C@@H]1CCCCO[C@H](CN(C)Cc2ccc3c(c2)OCO3)[C@H](C)CN([C@@H](C)CO)C(=O)c2cc(NC(=O)Nc3ccc(F)cc3)ccc2O1,active
11,COc1ccc(NC(=O)O[C@H]2[C@@H]3OC(=O)[C@@H](Cc4ccc5ccccc5c4)C/C=C/C[C@H](Cc4ccc5ccccc5c4)C(=O)O[C@H]3[C@@H](OC)O[C@@H]2CO)cc1,active
12,N#C[C@H](N)c1ccc(Cl)cc1,inactive
13,C[C@H](CO)N1C[C@H](C)[C@H](CN(C)Cc2ccccc2)OCCCC[C@H](C)Oc2ccc(NS(=O)(=O)c3cccs3)cc2C1=O,inactive
14,CN(C)CC(=O)N1CC(=O)N2[C@@H](CO)[C@@H](c3ccc(C#Cc4cccnc4)cc3)[C@@H]2C1,inactive
15,O=C1N[C@@H]2[C@@H]1[C@H]1C=C[C@H]2C1,inactive
16,COc1ccc(S(=O)(=O)N(C)C[C@H]2Oc3ccc(NC(=O)c4ccncc4)cc3C(=O)N([C@@H](C)CO)C[C@@H]2C)cc1,inactive
17,COc1ccc(S(=O)(=O)Nc2cccc3c2O[C@H](CN(C)Cc2ccc(Oc4ccccc4)cc2)[C@H](C)CN([C@@H](C)CO)C3=O)cc1,active
18,C[C@H](CO)N1C[C@H](C)[C@H](CN(C)S(=O)(=O)c2cn(C)cn2)Oc2ccc(NC(=O)Nc3ccccc3)cc2CC1=O,active
